Measurements: PubChem BioAssay (NCI)
About 79,000 compounds went through this panel and 15% of them were active in at least one assay; those are over-represented in the sample as a whole. Activity calls are given as the source filed them. Cut-off read from the data, not from the text of the source: active = growth inhibition above about 70%; inactive = the rest.

Columns and labels:
[1] = NCI Yeast Anticancer Drug Screen. Data for the wt1 strain (AID 149);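 note: 0% = growth of vehicle-treated wt1 cultures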; conditions: S. cerevisiae wt1 strain (SPY 50644) growth inhibition, stronger effect = higher value
Outline: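 Measured: growth of wt1 yeast under compound versus vehicle treatment, reported as inhibition.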

[2] = NCI Yeast Anticancer Drug Screen. Data for the rad50EPP+ strain (AID 151);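 note: 0% = growth of vehicle-treated control cultures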; conditions: S. cerevisiae rad50 mutant strain, stronger effect = higher value
Outline: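 In this screen, rad50EPP+ yeast were exposed to compounds. Growth inhibition was scored against vehicle-treated controls.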

[3] = NCI Yeast Anticancer Drug Screen. Data for the mgt1 strain (AID 153); conditions: S. cerevisiae mgt1 mutant growth inhibition, stronger effect = higher value
Outline: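 mgt1 strain exposed; growth vs vehicle control recorded as inhibition.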

[4] = NCI Yeast Anticancer Drug Screen. Data for the rad50 strain (AID 155);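 note: 0% = growth of vehicle-only cultures of the same strain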; conditions: S. cerevisiae rad50 strain growth inhibition, stronger effect = higher value
Outline: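 Growth of the mutant yeast was measured after compound exposure and referenced to vehicle-treated cultures.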

[5] = NCI Yeast Anticancer Drug Screen. Data for the mec2-1 strain (AID 157); conditions: S. cerevisiae mec2-1 strain, stronger effect = higher value
Outline: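 Vehicle-treated cultures served as reference for growth inhibition of compound-exposed mec2-1 yeast.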

[6] = NCI Yeast Anticancer Drug Screen. Data for the sgs1 mgt1 strain (AID 161);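 note: 0% = growth of cultures given vehicle only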; conditions: S. cerevisiae sgs1 mgt1 strain, stronger effect = higher value
Outline: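 Read-out: growth inhibition vs vehicle controls. Cells: mutant yeast strain deficient in DNA damage repair.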

[7] = NCI Yeast Anticancer Drug Screen. Data for the cln2 rad14 strain (AID 165);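 note: 0% = growth equal to vehicle treated cultures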; conditions: S. cerevisiae cln2 rad14 strain, stronger effect = higher value
Outline: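 Each compound was tested on cln2 rad14 yeast. Inhibition of growth was calculated against vehicle-exposed controls.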

[8] = NCI Yeast Anticancer Drug Screen. Data for the bub3 strain (AID 167); conditions: S. cerevisiae bub3 mutant strain, stronger effect = higher value
Outline: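 Whole-cell yeast assay. The mutant strain was incubated with compounds, and growth inhibition was determined by comparison with vehicle-treated cells.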

[9] = NCI Yeast Anticancer Drug Screen. Data for the wt2 strain (AID 169);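 note: 0% = growth of vehicle-treated yeast cultures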; conditions: S. cerevisiae wt2 strain growth inhibition, stronger effect = higher value
Outline: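 Inhibition of yeast growth was determined after compound treatment, normalised to controls receiving only vehicle.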

[10] = NCI Yeast Anticancer Drug Screen. Data for the mlh1 strain (AID 171);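 note: 0% = growth of vehicle-treated control cultures of the same strain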; conditions: S. cerevisiae mlh1 strain growth inhibition, stronger effect = higher value
Outline: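 Vehicle-normalised growth inhibition of a repair- or checkpoint-altered yeast strain following compound treatment.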

[11] = NCI Yeast Anticancer Drug Screen. Data for the sgs1 strain (AID 173);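 note: 0% = growth of vehicle-only control cultures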; conditions: S. cerevisiae sgs1 mutant, stronger effect = higher value
Outline: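 Screen format: yeast with repair or checkpoint alterations, compound exposure, growth read relative to vehicle.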

[12] = NCI Yeast Anticancer Drug Screen. Data for the mlh1 rad18 strain (AID 175); conditions: S. cerevisiae mlh1 rad18 strain growth inhibition, stronger effect = higher value
Outline: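 Vehicle-treated cultures served as the reference for growth inhibition in a yeast strain carrying DNA damage repair alterations exposed to each compound.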

[13] = NCI Yeast Anticancer Drug Screen. Data for the rad18 strain (AID 177); conditions: S. cerevisiae rad18 mutant growth inhibition, stronger effect = higher value
Outline: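 Test articles were incubated with altered yeast defective in DNA damage repair. Results are given as inhibition of growth versus vehicle.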

[14] = NCI Yeast Anticancer Drug Screen. Data for the rad14 strain (AID 159);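 note: 0% = growth of vehicle-treated control cultures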; conditions: S. cerevisiae rad14 strain growth inhibition, stronger effect = higher value
Outline: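 Here, inhibition of yeast growth was measured after compound exposure, using a strain with a genetic defect in DNA damage repair and vehicle-treated cultures as the reference.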

[15] = NCI Yeast Anticancer Drug Screen. Data for the CLN2oe strain (AID 163);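 note: 0% = growth of vehicle-only control cultures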; conditions: S. cerevisiae CLN2oe strain, stronger effect = higher value
Outline: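 Inhibition relative to vehicle-treated yeast is reported. Cells: strain with genetic alteration in cell-cycle control, grown with compound.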

[16] = at 5.0 µM (retest, dose inferred, filed as 0.5)
[17] = at 50.0 µM (retest, dose inferred, filed as 5.0)

Measured: growth inhibition

COc1cc(C2c3cc4c(cc3OC(OC(C)=O)C2C)OCO4)cc(OC)c1OC (stereo unspecified)
inactive: [1]; at 1.2 µM -2% | [1]; at 3.7 µM -3% | [1]; at 11.0 µM -5% | [1]; at 33.0 µM -11% | [1]; at 100.0 µM 56% | [2]; at 1.2 µM -3% | [2]; at 3.7 µM -1% | [2]; at 11.0 µM 1% | [2]; at 33.0 µM -1% | [2]; at 100.0 µM 5% | [3]; at 1.2 µM -2% | [3]; at 3.7 µM -1% | [3]; at 11.0 µM -10% | [3]; at 33.0 µM -12% | [3]; at 100.0 µM 43% | [4]; at 1.2 µM -1% | [4]; at 3.7 µM -1% | [4]; [16] 1% | [4]; at 11.0 µM -5% | [4]; at 33.0 µM -5% | [4]; [17] 49% | [4]; at 50.0 µM -0.3% | [5]; at 1.2 µM -6% | [5]; at 3.7 µM 0% | [5]; [16] -4% | [5]; at 11.0 µM -1% | [5]; at 33.0 µM -5% | [5]; [17] 5% | [5]; at 50.0 µM 2.6% | [5]; at 100.0 µM 56% | [6]; [16] -8% | [6]; [17] 29% | [6]; at 50.0 µM -4.55% | [7]; [16] -14% | [7]; [17] 3% | [7]; at 50.0 µM -13.1% | [8]; at 1.2 µM 5% | [8]; at 3.7 µM 5% | [8]; [16] 17% | [8]; at 11.0 µM 22% | [8]; at 33.0 µM 38% | [8]; [17] 58% | [8]; at 50.0 µM 35.6% | [9]; at 1.2 µM -2% | [9]; at 3.7 µM -5% | [9]; at 11.0 µM -6% | [9]; at 33.0 µM -13% | [9]; at 100.0 µM 66% | [10]; at 1.2 µM -2% | [10]; at 3.7 µM -5% | [10]; at 11.0 µM -2% | [10]; at 33.0 µM -7% | [10]; at 100.0 µM 69% | [11]; at 1.2 µM -3% | [11]; at 3.7 µM -2% | [11]; at 11.0 µM -3% | [11]; at 33.0 µM -3% | [12]; [16] -4% | [12]; [17] 23% | [12]; at 50.0 µM -2.5% | [13]; at 1.2 µM -3% | [13]; at 3.7 µM -4% | [13]; at 11.0 µM 1% | [13]; at 33.0 µM 5%
active: [4]; at 100.0 µM 77% | [8]; at 100.0 µM 89% | [11]; at 100.0 µM 79% | [13]; at 100.0 µM 85%

O=C(/C=C(/c1ccccc1)N1CCCCC1)c1ccccc1
active: [1]; at 100.0 µM 94% | [3]; at 100.0 µM 87% | [4]; [17] 92% | [4]; at 50.0 µM 90.3% | [4]; at 100.0 µM 97% | [5]; [17] 84% | [5]; at 100.0 µM 82% | [14]; at 100.0 µM 98% | [6]; [17] 94% | [6]; at 50.0 µM 82.1% | [15]; at 100.0 µM 97% | [7]; [17] 79% | [8]; [17] 99% | [8]; at 100.0 µM 94% | [9]; at 100.0 µM 95% | [10]; at 100.0 µM 96% | [11]; at 100.0 µM 97% | [12]; [17] 99% | [12]; at 50.0 µM 89.3% | [13]; at 100.0 µM 97%
inactive: [1]; at 1.2 µM -1% | [1]; at 3.7 µM 4% | [1]; at 11.0 µM 1% | [1]; at 33.0 µM 9% | [2]; at 1.2 µM 3% | [2]; at 3.7 µM 16% | [2]; at 11.0 µM 42% | [2]; at 33.0 µM 43% | [2]; at 100.0 µM 31% | [3]; at 1.2 µM -3% | [3]; at 3.7 µM -2% | [3]; at 11.0 µM 0% | [3]; at 33.0 µM 10% | [4]; at 1.2 µM -1% | [4]; at 3.7 µM -1% | [4]; [16] 0% | [4]; at 11.0 µM 5% | [4]; at 33.0 µM 11% | [5]; at 1.2 µM -4% | [5]; at 3.7 µM -5% | [5]; [16] -12% | [5]; at 11.0 µM -3% | [5]; at 33.0 µM 7% | [5]; at 50.0 µM 53% | [14]; at 1.2 µM 3% | [14]; at 3.7 µM 6% | [14]; at 11.0 µM 9% | [14]; at 33.0 µM 30% | [6]; [16] 44% | [15]; at 1.2 µM -6% | [15]; at 3.7 µM -7% | [15]; at 11.0 µM -3% | [15]; at 33.0 µM -4% | [7]; [16] 14% | [7]; at 50.0 µM 46% | [8]; at 1.2 µM 2% | [8]; at 3.7 µM 3% | [8]; [16] 34% | [8]; at 11.0 µM 7% | [8]; at 33.0 µM 19% | [8]; at 50.0 µM 54.8% | [9]; at 1.2 µM -1% | [9]; at 3.7 µM 1% | [9]; at 11.0 µM 1% | [9]; at 33.0 µM 15% | [10]; at 1.2 µM -4% | [10]; at 3.7 µM -1% | [10]; at 11.0 µM -3% | [10]; at 33.0 µM 5% | [11]; at 1.2 µM -1% | [11]; at 3.7 µM -1% | [11]; at 11.0 µM 3% | [11]; at 33.0 µM 20% | [12]; [16] 55% | [13]; at 1.2 µM -2% | [13]; at 3.7 µM 1% | [13]; at 11.0 µM 3% | [13]; at 33.0 µM 9%
